Assay outcomes as filed in PubChem.
Shown are actives, neighbours in structure and some others; about 4.1% of the full set was active somewhere.
DAX1 inh-1 = DAX1 (NR0B1) inhibitors, primary screen, cell-based, HEK293, Gal4-DAX1, luciferase luminescence | Nuclear receptor subfamily 0 group B member 1 (Homo sapiens), P51843 | HEK293 Gal4-DAX1 luciferase reporter | inhibition, % at 6.75 µM | 340,000 tested, 0.99% active | AID 504766, 2011;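 active means inhibition above the mean over all tested compounds plus 3 SD, cut at about 4.2% in these data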;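 further: 0% = DAX1-transfected cells with DMSO and 100% = empty-vector control cells with DMSO; inhibition shows as a rise in luminescence from relieved DAX1 repression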
Target sequence (P51843 207-470 limits assumed): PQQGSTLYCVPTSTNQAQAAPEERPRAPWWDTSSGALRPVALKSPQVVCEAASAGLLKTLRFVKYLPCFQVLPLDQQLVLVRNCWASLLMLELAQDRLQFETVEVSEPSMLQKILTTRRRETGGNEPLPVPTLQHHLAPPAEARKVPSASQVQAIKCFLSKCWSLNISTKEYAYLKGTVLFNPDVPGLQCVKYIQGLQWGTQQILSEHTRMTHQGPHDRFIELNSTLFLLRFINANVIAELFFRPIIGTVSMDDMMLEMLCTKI
hcDAF12 agonist = H. contortus DAF-12 nuclear receptor activators, primary screen, cell-based, luminescence, HEK293, lit1-tk-luc reporter; AID 652067, 2013; activation, % at 6.8 µM; HEK293 hcDAF-12 lit1-tk-luc reporter; 0% DMSO, 100% Δ7-dafachronic acid; 370,000 tested, 1.4% active;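 active means activation above the mean of all tested compounds plus 3 SD, cut at about 5.5% in these data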;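 further: 100% = response to 3 µM Δ7-dafachronic acid high control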
DAX1 inh-2 = DAX1 (NR0B1) inhibitors on StAR promoter, primary screen, cell-based, luminescence, SF-1 (NR5A1), full-length DAX-1; HEK293T StAR-luciferase reporter, SF-1/DAX-1 repression relief; inhibition, % at 6.8 µM; 370,000 tested, 1.1% active;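 active means inhibition above the mean over all tested compounds plus 3 SD, cut at about 3.6% in these data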;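 further: 0% = DAX-1 cells with DMSO and 100% = cells lacking DAX-1 with DMSO; higher inhibition means more luminescence from relief of DAX-1 repression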
hgDAF-12 ag = H. glycines DAF-12 receptor agonists, primary screen, cell-based, luminescence, HEK293, GAL4 fusion, UAS-luciferase | Nuclear hormone receptor DAF-12 (Heterodera glycines), GAL4 fusion | HEK293 GAL4-hgDAF12 UAS-luciferase reporter, agonist luminescence; normalized to butyrate control | activation, % at 6.8 µM | 370,000 tested, 1.8% active;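 active means activation above a cutoff set at the mean of all screened compounds plus 3 SD, cut at about 10% in these data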;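 further: 0% = DMSO wells and 100% = sodium butyrate wells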
ssDAF-12 act = S. stercoralis DAF-12 nuclear receptor activators, primary screen, cell-based, luminescence, HEK293, GRIP1 co-expression, lit1-tk-luc; HEK293 ssDAF-12/GRIP1 lit1-tk-luc reporter; % of 3 µM dafachronic acid response; activation, % at 6.8 µM; 370,000 tested, 1% active;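 active means activation above the mean over all tested compounds plus 3 SD, cut at about 0.9% in these data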;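 further: 0% = DMSO-only wells and 100% = 3 µM delta7-dafachronic acid wells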
Starred values were filed as active, the others as inactive; / = no result given.

SMILES	DAX1 inh-1	hcDAF12 agonist	DAX1 inh-2	hgDAF-12 ag	ssDAF-12 act
Cc1cc(N)n(-c2ccc([N+](=O)[O-])cc2)n1	-0.1	0.5	1.3	-1.7	-0.4
CSC(=NC#N)N1CCN(C(c2ccccc2)c2ccccc2)CC1	0.0	0.9	-1.1	0.7	-1.2
O=C(CCN1C(=O)/C(=C/c2ccc(F)cc2)SC1=S)NNC(=O)c1cccnc1	4.3*	-1.3	0.5	2.2	-1.0
Cc1ccccc1OCC(=O)Nc1ccc2c(c1)OCCO2	8.2*	0.9	2.8	12.8*	-0.7
S=C(Nc1ccccc1Br)OCCN1CCCC12CCC(c1ccccc1)CC2 (stereo not drawn)	/	0.8	/	-0.8	-2.0
O=C(CN1N=C(c2ccc(Cl)cc2)CCC1=O)NCc1cccnc1	-0.8	0.9	0.3	0.6	-0.7
O=C(C1CCCN(S(=O)(=O)c2cccs2)C1)N1CCN(Cc2ccccc2)CC1 (stereo not drawn)	/	-3.5	-0.6	1.7	-1.1
Cc1nn(-c2ccccc2)c(N)c1C(O)(CSc1nccn1C)C(F)(F)F (stereo not drawn)	-0.3	-1.8	-0.2	0.8	0.9*
O=C(CSc1cn[nH]n1)Nc1nc2ccccc2s1	1.1	6.0*	0.5	5.3	0.2
COc1ccc(OCCC(=O)OCC(=O)NC(=O)NC2CCCCC2)cc1	-0.5	0.5	-0.6	2.6	-1.1
CCO/C(C)=C1/SC(=S)NC1=O	0.3	1.2	-0.1	-0.8	-0.9
CCOc1ccccc1-n1nnnc1SCc1nc2ccccc2s1	0.9	3.9	2.0	5.9	3.6*
COc1ccc(C(=O)COC(=O)c2ccccc2O)c(OC)c1	0.6	2.2	3.9*	11.6*	0.4
O=C1C(NC(=O)C(F)(F)Br)CCCCN1Cc1cccc(C(F)(F)F)c1 (stereo not drawn)	/	-2.0	-1.2	-0.8	-1.6
O=C(NCc1ccccn1)Nc1ccc(Br)cc1Cl	2.5	1.2	5.2*	6.0	-0.8
CCC(CC)c1nnc(NC(=O)c2cc(-c3ccccc3)nc3ccccc23)s1	-0.5	-0.8	0.5	1.1	-1.5
O=c1[nH]c(Nc2ccccc2)cc2cc(Br)ccc12	0.4	0.1	-0.5	1.0	-1.4
FC(F)(F)c1nnc2c(Sc3ccccn3)nc3ccccc3n12	0.7	5.6*	0.4	6.8	-0.1
CCCOc1ccccc1N1C(=O)CC(N(O)c2ccccc2)C1=O (stereo not drawn)	-0.1	0.9	-0.6	1.4	-1.8
CCOC(=O)COc1ccccc1C1Nc2ccccc2C(=O)N1c1cccc(Cl)c1 (stereo not drawn)	0.6	2.1	2.6	12.0*	-1.4
COc1ccc(/C=N/NC(=O)c2nnn(-c3nonc3N)c2C)cc1OC	2.4	-1.2	-0.5	-1.4	-1.5
Cc1ccc(-n2c(SCc3c(Cl)cccc3Cl)nnc2-c2ccco2)cc1	/	-2.2	-3.0	3.0	-1.8
CC(Nc1n[nH]c(=O)[nH]c1=O)C(=O)N/N=C/c1cccs1 (stereo not drawn)	0.5	-0.7	0.0	-1.3	-1.1
CCc1ccc(Nc2nnc(SCC(=O)Nc3cccc(S(=O)(=O)NC4=NCCCCC4)c3)s2)cc1	-0.3	0.6	1.4	11.6*	-0.6
Cc1ccc(C)c(S(=O)(=O)NCC(=O)N2CCCC2)c1	-1.1	1.6	0.8	2.2	-0.9
SMILES	DAX1 inh-1	hcDAF12 agonist	DAX1 inh-2	hgDAF-12 ag	ssDAF-12 act
CC(=O)Nc1ccc(S(=O)(=O)N2CCC(c3nnc(-c4ccc(C)cc4)o3)CC2)cc1	0.1	/	/	/	/
CCc1cc(=O)oc2c3c(cc(OCC(=O)NC4CC4)c12)OC(C)(C)CC3	2.6	-2.3	-1.0	-2.0	-1.1
CC(CCN1CCC(C(O)(c2ccccc2)c2ccccc2)CC1)Oc1ccc(C#N)cc1F (stereo not drawn)	/	6.0*	0.2	-3.2	-1.2
O=S(=O)(c1ccc(Cl)nc1)N1CCN(Cc2ccc3c(c2)OCO3)CC1	2.3	-2.4	0.1	11.1*	-1.1
CC1OC(CCc2cccc(Cl)c2)Cc2[nH][nH]c(=O)c21 (stereo not drawn)	/	3.8	2.7	7.4	2.0*
O=C(O)c1ccc(N/N=C/c2ccc(-c3ccc(Br)cc3)o2)cc1	0.7	0.5	1.0	4.5	-0.8
Cc1nn(-c2ccc(F)cc2)c2sc(C(=O)OCC(=O)N3CCC(C)CC3)cc12	6.3*	0.8	-0.9	1.1	-1.0
Cc1cnc(NC(=O)c2cccs2)s1	0.4	6.2*	1.7	12.1*	-0.1
O=C(N/N=C/c1ccc([N+](=O)[O-])o1)c1cc2ccccc2o1	-4.5	-5.4	-4.7	-11.7	-2.6
Cc1nn(-c2ccccc2)c(C)c1/C=N/O	0.2	-0.9	0.2	0.9	-0.8
CC1CCCCN1C(=O)Nc1ccccc1Cl (stereo not drawn)	5.1*	-1.6	-0.1	-2.4	-0.8
Clc1ccccc1Sc1ccc(-c2ccccn2)s1	/	-1.5	-0.1	1.4	-1.1
CCOc1ccccc1NC(=O)Nc1ccc2c(c1)CCC2	0.6	-0.6	3.6*	3.8	-0.8
Cc1ccc(S(=O)(=O)NCc2cn3c(C)csc3n2)cc1	-0.1	-1.3	-0.4	-0.7	-1.5
COC(=O)c1nnn(-c2nonc2N)c1CN1CCCC1	4.4*	-0.8	-0.2	2.1	-0.7
Cc1ccc(-n2nnnc2SCC(=O)NCC2(N3CCOCC3)CCCCC2)c(C)c1	-2.1	-3.8	-2.9	-6.3	-1.6
COc1ccc2c(c1)c(=O)oc1cc(OCC(=O)NC3CCCCC3)ccc12	5.9*	1.9	0.2	0.4	-0.2
COc1cc(CNc2cccc(F)c2)cc(Br)c1O	0.0	2.4	-0.3	1.2	1.5*
CCOc1ccc(N(CC(=O)Nc2ccc(C)c(C)c2)S(C)(=O)=O)cc1	8.9*	4.3	1.3	7.8	-0.3
Cn1cc(C=C2C(=O)CC(C)(C)CC2=O)c2ccccc21	-1.7	1.4	-0.1	2.0	1.3*
O=C(O)CCCCC1SCC2NC(=O)NC21 (stereo not drawn)	5.8*	0.4	0.8	-1.2	-1.8
